AI-2 QS mod – Vibrio harveyi AI-2 quorum sensing modulation | Vibrio harveyi JMH597 AI-2 luminescence/OD600 ratio, 9 h; stronger effect = lower value; strain lacks LuxN and CqsS sensors; 0 = neutral-control median | activity change, % at 7.5 µM | actives 0.4% (n = 300,000) | AID 2094; in the data active means activity change below about -75%, passing the limit was not always enough;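 further: luminescence divided by OD600 gain over 9 h not by final OD600 alone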
C2C12 statin – suppression of simvastatin myotoxicity; rescue of ATP level, % at 7.49 µM; C2C12 myotubes + simvastatin, ATP luminescence, 48 h; scaled: DMSO 0, geranylgeraniol control 100; actives 0.78% (n = 330,000);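 active means mean ATP rescue above about 67%, or every replicate alone reaching that limit, limit read from the data, passing the limit was not always enough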;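 further: myotubes were challenged with 10 µM simvastatin during compound exposure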
Rce1 inh – blocks yeast Ras-converting enzyme; Q03530; yeast membranes, quenched prenylated peptide cleavage fluorescence; calls only; actives 0.27% (n = 290,000); AID 2563;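 active means fall in fluorescence gain of 50% or more versus controls, with final raw signal at or below 3038400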;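 further: plate controls were neutral control wells for no effect and wells lacking membranes for full effect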
Target sequence (Q03530 whole entry, looked up): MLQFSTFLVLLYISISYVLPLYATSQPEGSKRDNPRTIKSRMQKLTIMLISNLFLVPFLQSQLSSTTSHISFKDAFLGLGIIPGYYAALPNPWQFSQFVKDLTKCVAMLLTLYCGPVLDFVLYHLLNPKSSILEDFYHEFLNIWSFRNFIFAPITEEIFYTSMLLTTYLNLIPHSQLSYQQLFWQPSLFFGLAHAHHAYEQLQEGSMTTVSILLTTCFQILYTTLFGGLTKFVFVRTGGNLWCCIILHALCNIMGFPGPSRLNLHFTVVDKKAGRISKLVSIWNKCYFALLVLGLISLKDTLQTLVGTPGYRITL
HIF act – HIF pathway transcriptional activation. U2OS HRE-luciferase reporter, luminescence; normalized: DMSO 0%, desferrioxamine 100%. activation, % at 7.5 µM (by protocol). actives 0.32% (n = 300,000). AID 1910;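 active means mean activation of at least 10% of the iron chelator positive control signal, with at least half of replicates also reaching 10%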
PGC1a acetyl inh – lowers PGC1a acetylation signal in U2OS cells. AlphaScreen anti-acetyl-lysine; with virally co-expressed GCN5 acetyltransferase. inhibition, % at 15.6 µM. actives 0.17% (n = 350,000);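 active means every replicate shows inhibition of at least 40%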;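 further: 0% = neutral control wells and 100% = positive control wells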
The depositor's hits bear a star. Shown are actives, neighbours in structure and some others; about 1.3% of the full set was active somewhere.

For O=C1NC(=O)N(Cc2ccco2)C(=O)/C1=C\c1cccn1CCOc1ccc(Cl)cc1 the results were AI-2 QS mod 28, Rce1 inh inactive and HIF act 0.
`CC(C)Cc1nnc(NC(=O)CCC(=O)N2CCC3(CC2)OCCO3)s1` gave AI-2 QS mod 22, Rce1 inh inactive, HIF act 21* and PGC1a acetyl inh 9.
For COC(=O)[C@@]1(C#N)[C@@H]2C=CC(C(C)=O)=CN2[C@@H](C(N)=O)[C@@H]1c1ccc(F)cc1 the results were AI-2 QS mod 3, Rce1 inh inactive, HIF act 0 and PGC1a acetyl inh 11.
For Cc1nc2ccc(Cl)cn2c1P(=S)(N1CCOCC1)N1CCOCC1 the results were AI-2 QS mod 19, C2C12 statin 93*, Rce1 inh inactive, HIF act 0 and PGC1a acetyl inh -3.
`COC(=O)C1C(O)C(C)C(O)C(C)/C=C\C=C(/C)C(=O)Nc2c(C)c(OC(C)=O)c3c(c2O)C(=O)C(C)=C2OCOC(=C23)/C(C)=C/C(C)(O)C(O)C(C)C1O` (stereo not given) gave AI-2 QS mod -150*, C2C12 statin 2, Rce1 inh inactive and HIF act -2.
`N#CC1=C(N)Oc2c(c(=O)oc3ccccc23)C1c1ccncc1` (stereo not given) gave C2C12 statin 10 and PGC1a acetyl inh 5.
CC(=O)OC(C)(C)/C=C/C(=O)C(C)(O)C1[C@H](O)C[C@@]2(C)C3CC=C4C(CC[C@@H](O)C4(C)C)[C@]3(CO)C(=O)C[C@]12C (stereo not given in full) was read as AI-2 QS mod 27, C2C12 statin -19, Rce1 inh inactive and HIF act -4.
COc1cccc(-c2ccc([C@@H]3[C@H]4CN(C(=O)Cc5ccncc5)CCCCN4[C@H]3CO)cc2)c1 was read as PGC1a acetyl inh -27.
`COc1ccc2c3c([nH]c2c1)C(C)=NCC3` gave AI-2 QS mod 22, C2C12 statin -13, Rce1 inh active, HIF act 0 and PGC1a acetyl inh 15.
For CCOC(=O)[C@@H]1[C@@H]2NC(=S)N[C@@]1(C)Oc1ccccc12 the results were PGC1a acetyl inh 9.
Screening C=C1C(=O)O[C@@H]2C[C@@H](C)[C@@H]3C=CC(=O)[C@@]3(C)[C@@H](O)[C@H]12 returned AI-2 QS mod -6, C2C12 statin -164, Rce1 inh inactive, HIF act -4 and PGC1a acetyl inh 47*.
C/C=C/c1ccc(C2[C@H]3CNC[C@@H]2N3CC2CCCCC2)cc1 (stereo not given in full) was read as PGC1a acetyl inh -3.
CCc1nc2ccccc2c(=O)n1-c1ccc2ccccc2c1 was read as AI-2 QS mod 3, C2C12 statin 123*, Rce1 inh inactive, HIF act 0 and PGC1a acetyl inh 1.
C[n+]1ccc(-c2ccccc2)c2ccccc21 was read as AI-2 QS mod -6, C2C12 statin -135, Rce1 inh active, HIF act 0 and PGC1a acetyl inh -3.
`CCC(c1nnnn1-c1ccc(OC)cc1)N1CCC(n2c(=O)[nH]c3ccccc32)CC1` (stereo not given) gave C2C12 statin -2 and PGC1a acetyl inh 0.
For CCCc1nnc(NC(=O)CCC(=O)N2CCC3(CC2)OCCO3)s1 the results were AI-2 QS mod -3, Rce1 inh inactive and HIF act 0.
For COc1ccc(-n2nnnc2C(CCc2ccccc2)N2CCC(n3c(=O)[nH]c4ccccc43)CC2)cc1 (stereo not given) the results were C2C12 statin -14 and PGC1a acetyl inh 55*.
Screening CC(C)=CCSc1nnc([C@@H](N)Cc2c[nH]c3ccccc23)o1 returned AI-2 QS mod 13, C2C12 statin -4, Rce1 inh inactive, HIF act 18* and PGC1a acetyl inh 2.
Screening O=C(Cc1cccnc1)N1CCCCN2[C@H](CO)[C@@H](c3ccc(C#CC4CC4)cc3)[C@@H]2C1 returned PGC1a acetyl inh 7.
`CC(=O)OC(C)(C)/C=C/C(=O)[C@](C)(O)[C@H]1[C@H](O)C[C@@]2(C)[C@@H]3CC=C4[C@H](C[C@H](O)C(=O)C4(C)C)[C@]3(C)C(=O)C[C@]12C` gave C2C12 statin -5 and PGC1a acetyl inh 88*.
For C[C@H]1CCCC(=O)CCC/C=C/c2cc(O)cc(O)c2C(=O)O1 the results were AI-2 QS mod 33, C2C12 statin 7, Rce1 inh inactive and HIF act 0.
`CCOc1ccc(C2C(C#N)=C(N)Oc3c2c(=O)oc2ccccc32)cc1` (stereo not given) gave AI-2 QS mod 15, C2C12 statin -14, Rce1 inh active, HIF act 0 and PGC1a acetyl inh 9.
Screening COc1ccc(Cn2c(N)c(C(=O)NCc3ccco3)c3nc4ccccc4nc32)cc1 returned AI-2 QS mod 36, C2C12 statin 74*, Rce1 inh inactive, HIF act 0 and PGC1a acetyl inh -9.
`C[C@H]1CCC/C=C/[C@@H]2C[C@H](O)C[C@H]2[C@H](O)/C=C/C(=O)O1` gave C2C12 statin -76 and PGC1a acetyl inh 69*.
For CC1=NCCc2c1[nH]c1cc(O)ccc21 the results were C2C12 statin 0 and PGC1a acetyl inh -12.
`CC(=O)OC(C)(C)/C=C/C(=O)C(C)(O)C1C(O)CC2(C)C3CC=C4C(CC(O)C(=O)C4(C)C)C3(C)C(=O)CC12C` (stereo not given) gave PGC1a acetyl inh 70*.
Cc1cccc(OCCn2cccc2/C=C2/C(=O)NC(=O)N(Cc3ccco3)C2=O)c1 was read as AI-2 QS mod 19, Rce1 inh inactive, HIF act 592* and PGC1a acetyl inh -5.
COC(=O)C12OCC34C(CC5C(C)=C(O)C(=O)CC5(C)C3C(O)C1O)OC(=O)C(OC(=O)/C=C(\C)C(C)C)C24 (stereo not given) was read as PGC1a acetyl inh 86*.
COC(=O)[C@@H]1[C@@H](CO)[C@@H]2Cn3c(ccc(C4=CCCC4)c3=O)[C@H]1N2Cc1ccccn1 was read as C2C12 statin -1.
CCCN1[C@@H]2c3ccc(-c4ccc(OC)cc4)c(=O)n3C[C@H]1[C@H](CO)[C@H]2C(=O)OC was read as C2C12 statin -3.
`C[C@@H]1C[C@H]2OC(=O)C3(CO3)[C@H]2[C@H](O)[C@]2(C)C(=O)C3OC3[C@@H]12` (stereo not given in full) gave AI-2 QS mod 11, Rce1 inh inactive and HIF act 2.
`CCOC(=O)[C@]1(C#N)[C@@H]2C=CC(C(N)=O)=CN2[C@@H](C(N)=O)[C@@H]1c1ccc(F)cc1` gave AI-2 QS mod 48, C2C12 statin -8, Rce1 inh inactive, HIF act 0 and PGC1a acetyl inh 88*.

High-throughput results (PubChem)
